# Measured values from ChEMBL document CHEMBL1157539, “Thousands of chemical starting points for antimalarial lead identification” (Nature, 2010).
# System: Plasmodium falciparum
# Experiment: GSK_TCMDC: Inhibition of Plasmodium falciparum 3D7 in whole red blood cells, using parasite LDH activity as an index of growth. Test compounds present at 2uM
# Type: functional
row,Compound,Inhibition [%]
1,O=c1cc(NCCCNCc2cc(Cl)cc(Cl)c2OCc2ccc(Cl)cc2)[nH]c2ccccc12,98
2,O=C(C=Cc1cn(-c2ccccc2)nc1-c1ccccc1)N1CCN(c2ccncc2)CC1,90
3,Cc1cc(N2CCCC2)nc(Nc2ccc(NC(=O)c3ccc4c(c3)OCO4)cc2)n1,100
4,N#Cc1cccc(C(O)CN(Cc2ccccc2)Cc2ccccc2)c1 (configuration not stated),100
5,COc1ccc(-c2ccc(NC(=O)c3ccc(Cl)cc3)cc2)cc1CN1CCNCC1.O=C(O)C(F)(F)F,99
6,CCCC1N=C(N)N=C(N)N1c1ccc(Cl)cc1.Cl (configuration not stated),96
7,CN1CCN(CCCN(Cc2csc(-c3ccc(CNCc4ccccc4)cc3)n2)C(=O)Nc2ccc3ccccc3c2)CC1.O=C(O)C(F)(F)F,94
8,COc1ccc2nccc([C@@H](O)CN3CCC(NC(=O)c4nc(Cl)c(Cl)c(N)c4Cl)CC3)c2c1.CS(=O)(=O)O,87
9,CNC(=O)CSc1nnc(-c2ccc(C)cc2)c(-c2ccc(C)cc2)n1,94
10,CS(=O)(=O)Nc1ccc(-c2ccc3ccnc(N)c3c2)cc1.O=C(O)C(F)(F)F,85
11,COc1cccc(CN2CCN(C(c3ccccc3)c3ccccc3)CC2)c1O.O=C(O)C(=O)O,99
12,CCCN(C(=O)c1ccccc1C)c1nnc(-c2cccc(C)c2)s1,91
13,CC(C)CCn1c(Sc2ccc([N+](=O)[O-])cc2C(F)(F)F)nnc1-c1ccccc1Cl,99

# System: Plasmodium falciparum
# Experiment: GSK_TCMDC: Inhibition of Plasmodium falciparum Dd2 in whole red blood cells, using parasite LDH activity as an index of growth. Test compounds present at 2uM
# Type: functional
row,Compound,Inhibition [%]
1,COc1ccc(CCN(C)CCCN2CCC(NC(=O)c3cccc4c(=O)c5ccccc5[nH]c34)CC2)cc1OC.O=C(O)C(=O)O,72
2,COc1ccc(CN2CCC(CNC(C)c3cccc4ccccc34)CC2)cc1.O=C(O)C(F)(F)F (configuration not stated),26
3,COC(=O)c1cc(NC(=O)Nc2ccc(Cn3ncc(N4CCCNCC4)c(Cl)c3=O)cc2)cc(C(=O)OC)c1.O=C(O)C(F)(F)F,90
4,Cc1cc(N2CCCC2)nc(Nc2ccc(NC(=O)c3ccccc3C)cc2)n1,40
5,CCc1ccc(S(=O)(=O)Nc2ccc(CCN(C)C3CCN(C)CC3)cc2)cc1,9
6,CCc1ccccc1N1CCN(CCCC(=O)c2ccc(NC(=O)c3ccc(Cl)cc3)cc2)CC1,4
7,Fc1ccccc1C=NN=c1cc[nH]c2ccccc12,26
8,COc1ccc(S(=O)(=O)NCCCC2CCN(CCCCCNC(=O)C=Cc3ccc(Cl)c(Cl)c3)CC2)cc1,12
9,O=C(/C=C/c1ccccc1Cl)NC1CCC(CN2CCC(c3c[nH]c4ccncc34)CC2)CC1 (configuration not stated),100
10,Oc1ccc2ccccc2c1C=NNc1nc(=Nc2ccccc2)nc(N2CCOCC2)[nH]1,49
11,C=CC(=O)Nc1ccc(Cl)cc1C(O)c1ccccc1 (configuration not stated),5
12,CCCn1cnc2cc(C(=O)Nc3ccc(-c4cccc(CN(C)C)c4)cc3)ccc2c1=O,6
13,COc1cccc(-n2ncc3c(N/N=C/c4ccc(CN(C)CCN(C)C)cc4)ncnc32)c1,91
14,Cc1ccc(NC(=O)c2ccc(NCCCN3CC(C)CC(C)C3)c([N+](=O)[O-])c2)cc1F (configuration not stated),85
15,O=C(CSc1nnc(O)n1Cc1ccccc1)Nc1ccccc1-c1ccccc1,36
16,Fc1ccc(CNc2ccc3ncc(-c4cccnc4)n3n2)cc1,7
17,Cc1cc(N[C@@H](CC(C)C)C(=O)NCc2cccs2)nc(NCCc2ccccc2)n1.O=C(O)C(F)(F)F,8
18,O=S(=O)(Nc1cccc(CCN2CCC(N3CCCCC3)CC2)c1)c1cccc(C(F)(F)F)c1,13
19,O=C(O)C(F)(F)F.c1ccc2[nH]c(-c3ccc(-c4ccc(CNCCc5ccncc5)cc4)s3)nc2c1,98
20,O=C(Nc1ccccc1)Nc1ccc(-c2cccc(-c3nc4cc(C(F)(F)F)ccc4[nH]3)c2)cc1,73
21,O=C(Cc1ccc[n+]([O-])c1)Nc1cccc(-c2cccc(-c3nc4cc(F)ccc4[nH]3)c2)c1,98
22,CS(=O)(=O)c1ccc(CCNCc2ccc(-c3ccc(CN(C(=O)c4cccc(C#N)c4)C4CCN(Cc5ccccc5)CC4)cc3)nc2)cc1.O=C(O)C(F)(F)F,56
23,CC(O)C1CCCCN1C(=O)c1cccc(-c2ccc(-c3nc4cc(F)ccc4[nH]3)cc2)c1 (configuration not stated),99
24,O=C(Nc1cccc([N+](=O)[O-])c1)Nc1ccc(Cl)c(C(F)(F)F)c1,87
